High-throughput results as filed in PubChem BioAssay.
Rows were chosen to be rich in hits. Some 4.4% of all compounds tested hit in one or more screens of this group.
USP1 inh = inhibitors of human USP1/UAF1 deubiquitinase | O94782 | recombinant USP1/UAF1, Ub-Rhodamine cleavage fluorescence | Potency, µM (highest dose often 57.1 µM), for inactives: at the top dose activity change, negative = inhibition, most hits filed as inhibitors | actives 0.23% (n = 390,000); active = well fitted inhibition curve with a large enough effect; inconclusive = small, poorly fitted or top-dose-only effect; inactive = no such curve, though single readings can be large or run the other way; note: potency is the fitted concentration of half-maximal effect; % is set by controls: 0 for no effect and ±100 for the full control effect; nearly all actives have a fitted effect of over 60% in size
Target sequence (O94782 whole entry, looked up): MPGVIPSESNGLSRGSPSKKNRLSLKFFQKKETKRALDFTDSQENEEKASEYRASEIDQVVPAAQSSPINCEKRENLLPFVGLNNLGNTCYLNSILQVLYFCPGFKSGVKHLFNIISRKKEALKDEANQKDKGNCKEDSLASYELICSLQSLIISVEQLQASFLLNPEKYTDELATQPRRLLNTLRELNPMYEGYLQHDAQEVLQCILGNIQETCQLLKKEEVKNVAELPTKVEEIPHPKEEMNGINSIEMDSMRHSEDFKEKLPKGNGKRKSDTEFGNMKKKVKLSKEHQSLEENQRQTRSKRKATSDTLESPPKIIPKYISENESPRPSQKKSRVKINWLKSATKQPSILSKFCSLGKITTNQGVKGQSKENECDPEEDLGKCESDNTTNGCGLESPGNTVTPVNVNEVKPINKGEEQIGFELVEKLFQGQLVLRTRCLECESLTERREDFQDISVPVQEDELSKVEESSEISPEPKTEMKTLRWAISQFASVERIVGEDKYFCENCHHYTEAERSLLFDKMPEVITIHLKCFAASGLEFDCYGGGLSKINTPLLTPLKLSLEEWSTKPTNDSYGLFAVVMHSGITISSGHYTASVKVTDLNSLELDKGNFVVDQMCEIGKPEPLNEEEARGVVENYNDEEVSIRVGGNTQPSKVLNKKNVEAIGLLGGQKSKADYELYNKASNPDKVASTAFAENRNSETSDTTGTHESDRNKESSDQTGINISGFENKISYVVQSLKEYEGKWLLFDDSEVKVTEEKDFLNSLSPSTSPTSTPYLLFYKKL
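High-throughput fluorogenic screen: 1nM USP1/UAF1 complex, Ub-Rho substrate 150nM final, 50mM HEPES pH 7.8 with 0.5mM EDTA, 0.1 mg/ml BSA, 1mM TCEP and 0.01% Tween-20.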
TRHR ag = agonists of human TRH receptor. AID 493084. P34981. actives 0.18% (n = 360,000). TRHR cells, calcium flux fluo-8, FDSS agonist mode. activation, % at 2 µM; note: 0% is about no effect
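Read-out: compound-evoked intracellular calcium rise in TRHR cells, fluo-8 dye, kinetic FDSS fluorescence at 1 s/cycle following a 10-cycle baseline. Cells cultured overnight before dye loading (30 min–1.5 h, RT).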
D1 agonist = human D1 receptor agonism; AID 504660; P21728; HEK293 T-REx D1 cells, calcium flux, agonist mode; actives 1% (n = 360,000); activation, % at 2 µM; note: 0% is about no effect
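Inducible HEK293 T-REx D1 cells, force-coupled to calcium signalling, were plated at 4000 cells/well with tetracycline and held overnight at 30 C. After no-wash calcium dye loading, compound-evoked calcium rise over 180 s flagged agonists.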
D1 antagonist = blocks dopamine activation of the human D1 receptor | activity change, negative = inhibition, % at 10 µM | P21728 | HEK293 TREx D1 cells, calcium flux, dopamine EC80; stronger effect = lower value | actives 3.2% (n = 360,000) | AID 504652; in the data active = activity change below about -30%; note: % is set by controls: 0 for no effect and ±100 for the full control effect
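Kinetic fluorescence of a calcium dye serves as the read-out. D1-expressing Hek293 Trex cells, induced overnight at 30 C, are exposed to compound for 180 s before an EC80 dopamine addition, then read 180 s further.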
TRHR enhancer = TRH receptor (human) allosteric enhancement. P34981. TRHR cells, fluo-8 calcium fluorescence, EC20 TRH enhancement. enhancement, % at 2 µM. actives 0.66% (n = 360,000). AID 493056; in the data active = enhancement above about 30%; note: 0% is about no effect
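Enhancer read-out: after compound pinning and an initial kinetic agonist-mode read, an EC20 of TRH (10 nM final) was injected and fluo-8 calcium signal (Ex 480/Em 530) followed at 1 s/cycle for 100 cycles in TRHR-expressing cells.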
D1 PAM = enhances dopamine response at the human D1 receptor; P21728; HEK293 TREx D1 cells, calcium flux, dopamine EC20 potentiation; potentiation, % at 10 µM; actives 0.036% (n = 360,000); AID 504651; in the data active = potentiation above about 30%; note: 0% is about no effect
* marks the source's active call; other numbers are inactive results; ? = inconclusive; / = no result shown; ! = not confirmed by another sample. Cut-off read from the data, not from the text of the source, unless noted: active = activation above about 30%; inactive = the rest.

SMILES	USP1 inh	TRHR ag	D1 agonist	D1 antagonist	TRHR enhancer	D1 PAM
COc1ccc(OC)c(CCNc2ncnc3onc(-c4ccc(F)cc4)c23)c1	-28%	-1	33*	-32*	10	-3
Cc1ccc(S(=O)(=O)NNC(=O)c2ccccc2-n2cccc2)cc1	-17%	0	9	-1	-2	1
CC1CCCN(C(C(=O)Nc2ccc3c(c2)OCO3)c2ccccc2)C1 (configuration not stated)	-12%	-1	0	0	9	-2
CC(C)C(NC(=O)c1ccc(F)cc1)C(=O)N1CCC1 (configuration not stated)	-17%	1	0	-37*	2	-7
Cc1cccc(NC(=O)c2cc(S(=O)(=O)N3CCc4ccccc43)cn2C)c1	-21%	0	8	5	1	-2
Cc1ccc(Cl)cc1NC(=O)NCc1cccn1Cc1ccc(F)cc1	3%	-2	0	2	1	-3
COc1ccc(OCC2c3cc(OC)c(OC)cc3CCN2C(=O)c2c(F)cccc2F)cc1 (configuration not stated)	-26%	0	6	13	-3	-1
CCc1cccc(NC(=O)Nc2ccc3c(c2)N(C)C(=O)c2ccccc2S3)c1	13%	0	-1	-39*	-2	1
COC(=O)c1ccc(S(=O)(=O)N(Cc2ccccc2)Cc2ccccc2)n1C	-20%	-1	11	-40*	5	-4
COc1ccc2oc(C(=O)Nc3ccc(S(=O)(=O)N(C)C4CCN(C)CC4)cc3)c(C)c2c1	-27%	4	37*	-49*	-4	-11
COc1cccc(N2CCN(C(=O)c3cc4c(=O)n(Cc5ccco5)ccc4nc3C)CC2)c1	-2%	-1	13	-12	15	-4
COc1ccccc1CNC(=O)CC(C)c1ccccc1 (configuration not stated)	-22%	1	1	10	2	-5
Cc1ccc(C23CC4CC(CC(CN)(C4)C2)C3)cc1	5%	11	42*	22	0	-6
CCCCn1c(NC(=O)c2ccccc2Cl)c(C#N)c2nc3ccccc3nc21	14µM*	3	17	-39*	8	-10
OCCN1CCN(CCCN2c3ccccc3Sc3ccc(C(F)(F)F)cc32)CC1	-9%	5	38*	-106*	15	/
Cc1ccc(C)c(NS(=O)(=O)c2ccc(OCC(=O)NCC3CCCO3)cc2)c1 (configuration not stated)	-7%	2	1	-6	-1	-1
CC(=O)c1ccc(OCc2cc(C(=O)N3CCCCC3c3cccnc3)no2)cc1 (configuration not stated)	-7%	1	20	-33*	-3	-6
CC(C)(C)c1ccc(C(=O)N2CCCC(c3nc4c(nnn4Cc4cccc(F)c4)c(=O)[nH]3)C2)cc1 (configuration not stated)	-12%	-1	2	10	-4	1
CC(C)N1CN=C(Nc2nc3ccccc3o2)NC1	-8%	0	2	22	31*	0
CC1CCCN(C(=O)CSc2c3c(nc4cc(Cl)ccc24)CCCC3)C1 (configuration not stated)	-18%	-2	19	-20	2	-4
Cc1ccc(CNC(=O)c2c(-c3ccccc3F)noc2C)o1	-19%	0	-2	7	-1	-1
S=C(Nc1ccccc1Cl)NC1CCN(Cc2ccccc2)CC1	-1%	1	15	0	6	-1
O=C(CSc1ncccn1)n1c2c(c3ccccc31)CCCC2	-5%	0	6	-43*	4	0
COc1cc(S(=O)(=O)NCc2ccccc2)ccc1-n1cnnn1	-18%	1	5	1	8	/
COc1ccc(/C=C2\CCCc3c2nc2ccccc2c3C(=O)OCC(=O)c2c(N)n(C)c(=O)n(C)c2=O)cc1	/	0	-1	-40*	0	-1
SMILES	USP1 inh	TRHR ag	D1 agonist	D1 antagonist	TRHR enhancer	D1 PAM
O=C(NCc1ccc(F)cc1)C1CCCN(C(=O)Nc2ccc(F)cc2)C1 (configuration not stated)	3%	-1	3	-86*	0	-2
O=C(NN=C1C2CC3CC1CC(Cl)(C3)C2)c1ccccn1	-24%	0	-1	-4	0	-6
C/C(=N\NC(=O)c1ccc(CSc2nncn2C)cc1)c1ccc(Cl)cc1	-19%	-1	3	-32*	5	-2
CCC(O)C1CCN(Cc2cn(Cc3ccccc3)nc2-c2cc3ccccc3o2)CC1 (configuration not stated)	-5%	5	64*	-15	-5	-4
CSC1=NC2(CCN(C(=O)NC3CCCCC3)CC2)N=C1c1ccc(C)c(C)c1	-8%	2	3	8	4	-1
CN(C)CCn1c(C(=O)Nc2ccccc2)cc2ccccc21	-12%	0	3	-43*	3	-14
Cc1cc(C)cc(NC(=O)CCN2C(=O)c3ccccc3S2(=O)=O)c1	-8%	-1	5	4	-6	-4
Cc1cccc(N=Nc2ccc(O)c3ncccc23)c1	0%	-3	29	28	-18	11
COc1ccc(CN2CCN(C(=O)c3cccnc3)CC2)cc1Br	-8%	0	1	-34*	-3	-5
C/C(=C1/C(=O)N(c2ccc([N+](=O)[O-])cc2)N=C1c1ccccc1)N(C)C	/	0	34*	0	-7	-5
S=C(Nc1cccc(Cl)c1)NC1CCCCC1	-24%	3	22	-34*	-9	-2
CCOc1ccc(N2CC(C(=O)NCC(=O)Nc3ccc(F)c(F)c3F)CC2=O)cc1 (configuration not stated)	3%	-1	1	-32*	-3	-2
Cc1ccc(NC(=O)CN2C(=O)CC(c3ccco3)Sc3ccccc32)cc1Cl (configuration not stated)	-26%	0	3	4	-3	-5
NCCOc1ccc(C2CCCCC2)cc1	-18%	3	32*	32	13	6
Cc1ccc(/C=C2\CCC3=C2OC(N)=C(C#N)C3c2ccc(C)cc2)cc1 (configuration not stated)	?	68*	135*	-57*	15	-5
O=C(Oc1ccc(Br)cc1C(=S)N1CCOCC1)c1ccc([N+](=O)[O-])cc1[N+](=O)[O-]	-17%	0	-2	-4	36*	9
CCN1CCN(c2ccc(NC(=O)c3cc(S(=O)(=O)N4CCCC4)ccc3Cl)cc2)CC1	-22%	1	3	-42*	0	-13
Cc1cc(Nc2ccccc2)nc(NCc2ccccc2)n1	-8%	5	20	-27	6	-10
Fc1ccc(C2CCNCC2COc2ccc3c(c2)OCO3)cc1 (configuration not stated)	-7%	2	38*	7	3	-5
